These results are taken from PubChem BioAssay (NCI).

Each structure is given as a SMILES string. This is part of a sample that, as a whole, favours compounds with a hit. Of some 83,000 tested, about 20% had one in any assay.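 Cells were grown in 96-well plates and exposed to the test compound at a single concentration for 48 hours; results are reported as percent growth, with values below 10 considered active.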 Unmarked numbers belong to inactive results. Activity calls are given as the source filed them.

For the first experiment, the system named is 786-0 renal. The experiment is described as follows: NCI-60 one-dose screen, 48 h (100 = growth as untreated, 0 = no growth, -100 = all killed). Particulars: 10 µM unless noted.
For `CCCC(=O)CC(C)=O.CCCC(=O)CC(C)=O.[Cu]`, the growth is 104%.

Consider `COc1cc(C(C)n2cc(-c3ccccc3)nn2)ccc1OC1CCCCC1` (stereo not given), for which the growth is 78.1%.

Consider `NC1(N2SC(S)=C3CCCC=C32)CCCCC1`, for which the growth was 106%.

In the case of `CCN1CCN(c2cc(C)c3cc(NC(=O)c4ccc(OC)c(OC)c4)ccc3n2)CC1`, the growth is 49%.

With `CC(C)[C@H](NC(=O)Cn1cc(C(=O)O)nn1)C(=O)O`, the growth was 104%.

With `C=C[C@@H]1CCC/C=C/[C@@H]2C[C@H](O)C[C@H]2[C@H](O)/C=C/C(=O)O1`, the growth was -12.9% (active).

Regarding `COc1ccc(Nc2nc(N/N=C/c3ccc(O)cc3)nc(Nc3ccc([N+](=O)[O-])cc3)n2)cc1`, the growth was 105%.

On to `Cc1ccc(CN2CCC(C(=O)Nc3ccc(-c4cc5ccccc5[nH]4)cc3)CC2)o1`, for which the growth is 38.4%.

Regarding `O=C(Nc1ccc(N2CCNCC2)cc1)c1[nH]ncc1Nc1cc(Oc2ccccc2)ncn1`, the growth was 2.25% (active).

`CN1C(=O)N(C)C2C1NN=c1s/c(=C\c3ccc([N+](=O)[O-])cc3)c(=O)n12` (stereo not given): the growth is 64.4%.

On to `Nc1ccc(-c2nc3cc(Oc4ccc(Oc5ccc6[nH]c(-c7ccc(N)cc7)nc6c5)cc4)ccc3[nH]2)cc1`, for which the growth is 92%.

As to `COc1cccc2cc(N(C)c3nc(C)nc4ccsc34)ccc12`, the growth was 20.5%.

On to `COc1cc(/C=C2\CCC/C(=C\c3cc(CN4CCCCC4)c(O)c(OC)c3)C2=O)cc(CN2CCCCC2)c1O`, for which the growth is 72.4%.

Consider `CCOC(=O)C1=C(C)N=c2s/c(=C\c3ccccc3O)c(=O)n2C1c1ccc(OC)c2ccccc12` (stereo not given), for which the growth was 36%.

Turning to `CCN1C(=O)N(CC)C2Nn3c(s/c(=C4\C(=O)N(C(C)C)c5ccccc54)c3=O)=NC21` (stereo not given), the growth is 49.1%.

`Cc1c(-c2csc(-n3nc(C(F)(F)F)cc3C(F)(F)F)n2)no[n+]1[O-]`: the growth was 97.5%.

Regarding `CC1(O)COCCCCOc2c(CN)cccc2NC(=O)c2nc(cnc2N)-c2ccc(cc2)S(=O)(=O)C(C)(C)C1` (stereo not given), the growth was -58% (active).

In the case of `COc1nc2c(c(=O)n1C)N=C1c3ccccc3C(=O)C1C(c1ccccc1)N2` (stereo not given), the growth is 84.7%.

For the compound `CS(=O)(=O)Nc1ccc(C(=O)NC(C(=O)NO)c2ccc(-c3cccc(F)c3)cc2)cc1` (stereo not given), the growth is 72.8%.

Take `COc1cc(C(=O)Nc2ccc(-c3nc4ccccc4[nH]3)cc2)cc(OC)c1OC`: the growth was 73.4%.

Turning to `Fc1ccc(Oc2ccc(Nc3ncnc4onc(-c5ccccc5)c34)cc2)cc1`, the growth is 97.3%.

Take `CC1=C(CC(=O)c2cccc([N+](=O)[O-])c2)C(=O)c2ccccc2C1=O`: the growth was -53.2% (active).

With `COc1ccc(Cn2cc(Cn3c(=O)c(-c4nc5ccccc5[nH]4)cc4ccccc43)nn2)c(OC)c1OC`, the growth is -50.1% (active).

Take `COc1ccc(Cn2c(Br)c3c(c2Br)-c2nc(N)sc2CC3)cc1`: the growth was 56.8%.

As for `O=C(N/N=C/c1ccccc1O)C(=O)Nc1ccc(F)cc1`, the growth was 53.8%.

In the case of `CCOc1ccc(Nc2ccnc3cc(Cl)ccc23)cc1`, the growth was 19.1%.

As to `COc1cc(/C=C2\CN(C)C/C(=C\c3cc(CN4CCCC4)c(O)c(OC)c3)C2=O)cc(CN2CCCC2)c1O`, the growth is 72.2%.

Take `CCOC(=O)c1cnc2c(C)cccc2c1Nc1ccc(C(C)=O)cc1`: the growth is 8.84% (active).

For the compound `COc1cc(C(=O)O/N=C(\N)Cc2cccc3ccccc23)cc(OC)c1OC`, the growth was 45.9%.

With `Nc1ncnc(N)c1NC(=O)c1ccc(OCc2ccccc2)cc1`, the growth was 104%.

For the compound `O=C1C(=O)c2c(ccc3ccccc23)-c2ccccc21`, the growth is -6.68% (active).

As for `CCOC(=O)c1sc(-c2ccc(OS(=O)(=O)c3cccs3)c(C=O)c2)nc1C`, the growth was 5.71% (active).

Take `O=c1oc2ccc(F)cc2c(=O)n1-c1ccc(Cl)cc1F`: the growth was 1.85% (active).

Turning to `Cc1ccc(C)c(-c2csc(Nc3ccc(C)c(C)c3)n2)c1`, the growth was 65.9%.

Regarding `Nc1ccc(-n2c(=O)oc3ccc(Cl)cc3c2=O)c(Cl)c1`, the growth is -33.5% (active).

Regarding `c1ccc(-c2ccc(-c3nc4ccccc4[nH]3)cc2)cc1`, the growth is 88%.

On to `COc1ccc(-c2nc(-c3ccccn3)c(-c3ccccn3)n2CC(C)C)cc1OC1CCCC1`, for which the growth was 24.5%.

With `CN(C)c1ccc(N=Cc2ccc(N3CCOCC3)cc2)cc1`, the growth was 101%.

The next experiment concerns COLO 205 colon. Described as above. As to conditions: 10 µM unless noted.
Consider `CCCC(=O)CC(C)=O.CCCC(=O)CC(C)=O.[Cu]`, for which the growth is 97.4%.

For the compound `COc1cc(C(C)n2cc(-c3ccccc3)nn2)ccc1OC1CCCCC1` (stereo not given), the growth is 97.9%.

As for `NC1(N2SC(S)=C3CCCC=C32)CCCCC1`, the growth is 107%.

As for `CCN1CCN(c2cc(C)c3cc(NC(=O)c4ccc(OC)c(OC)c4)ccc3n2)CC1`, the growth was 11.9%.

On to `CC(C)[C@H](NC(=O)Cn1cc(C(=O)O)nn1)C(=O)O`, for which the growth was 119%.

Regarding `C=C[C@@H]1CCC/C=C/[C@@H]2C[C@H](O)C[C@H]2[C@H](O)/C=C/C(=O)O1`, the growth is -78.4% (active).

As for `COc1ccc(Nc2nc(N/N=C/c3ccc(O)cc3)nc(Nc3ccc([N+](=O)[O-])cc3)n2)cc1`, the growth is 111%.

Take `Cc1ccc(CN2CCC(C(=O)Nc3ccc(-c4cc5ccccc5[nH]4)cc3)CC2)o1`: the growth was 83.4%.

With `O=C(Nc1ccc(N2CCNCC2)cc1)c1[nH]ncc1Nc1cc(Oc2ccccc2)ncn1`, the growth was -49.1% (active).

`CN1C(=O)N(C)C2C1NN=c1s/c(=C\c3ccc([N+](=O)[O-])cc3)c(=O)n12` (stereo not given): the growth was 56.7%.

`Nc1ccc(-c2nc3cc(Oc4ccc(Oc5ccc6[nH]c(-c7ccc(N)cc7)nc6c5)cc4)ccc3[nH]2)cc1`: the growth was 75%.

With `COc1cccc2cc(N(C)c3nc(C)nc4ccsc34)ccc12`, the growth was -56.9% (active).

In the case of `COc1cc(/C=C2\CCC/C(=C\c3cc(CN4CCCCC4)c(O)c(OC)c3)C2=O)cc(CN2CCCCC2)c1O`, the growth was 88.4%.

With `CCOC(=O)C1=C(C)N=c2s/c(=C\c3ccccc3O)c(=O)n2C1c1ccc(OC)c2ccccc12` (stereo not given), the growth was -90% (active).

As to `CCN1C(=O)N(CC)C2Nn3c(s/c(=C4\C(=O)N(C(C)C)c5ccccc54)c3=O)=NC21` (stereo not given), the growth is 7.65% (active).

For the compound `Cc1c(-c2csc(-n3nc(C(F)(F)F)cc3C(F)(F)F)n2)no[n+]1[O-]`, the growth was 112%.

Turning to `CC1(O)COCCCCOc2c(CN)cccc2NC(=O)c2nc(cnc2N)-c2ccc(cc2)S(=O)(=O)C(C)(C)C1` (stereo not given), the growth is -47.9% (active).

`COc1nc2c(c(=O)n1C)N=C1c3ccccc3C(=O)C1C(c1ccccc1)N2` (stereo not given): the growth was 106%.

In the case of `CS(=O)(=O)Nc1ccc(C(=O)NC(C(=O)NO)c2ccc(-c3cccc(F)c3)cc2)cc1` (stereo not given), the growth is 109%.

On to `COc1cc(C(=O)Nc2ccc(-c3nc4ccccc4[nH]3)cc2)cc(OC)c1OC`, for which the growth was 44.6%.

`Fc1ccc(Oc2ccc(Nc3ncnc4onc(-c5ccccc5)c34)cc2)cc1`: the growth was 122%.

On to `CC1=C(CC(=O)c2cccc([N+](=O)[O-])c2)C(=O)c2ccccc2C1=O`, for which the growth was 108%.

Consider `COc1ccc(Cn2cc(Cn3c(=O)c(-c4nc5ccccc5[nH]4)cc4ccccc43)nn2)c(OC)c1OC`, for which the growth was 13.5%.

As to `COc1ccc(Cn2c(Br)c3c(c2Br)-c2nc(N)sc2CC3)cc1`, the growth was 66.9%.

As to `O=C(N/N=C/c1ccccc1O)C(=O)Nc1ccc(F)cc1`, the growth is 9.67% (active).

As for `COc1cc(/C=C2\CN(C)C/C(=C\c3cc(CN4CCCC4)c(O)c(OC)c3)C2=O)cc(CN2CCCC2)c1O`, the growth was 49%.

For the compound `CCOC(=O)c1cnc2c(C)cccc2c1Nc1ccc(C(C)=O)cc1`, the growth is -91.5% (active).

`COc1cc(C(=O)O/N=C(\N)Cc2cccc3ccccc23)cc(OC)c1OC`: the growth is -92.6% (active).

For `Nc1ncnc(N)c1NC(=O)c1ccc(OCc2ccccc2)cc1`, the growth was 103%.

As for `O=C1C(=O)c2c(ccc3ccccc23)-c2ccccc21`, the growth was 52%.

Consider `CCOC(=O)c1sc(-c2ccc(OS(=O)(=O)c3cccs3)c(C=O)c2)nc1C`, for which the growth was 79.6%.

In the case of `O=c1oc2ccc(F)cc2c(=O)n1-c1ccc(Cl)cc1F`, the growth is 11.7%.

On to `Cc1ccc(C)c(-c2csc(Nc3ccc(C)c(C)c3)n2)c1`, for which the growth was -54.6% (active).

As for `Nc1ccc(-n2c(=O)oc3ccc(Cl)cc3c2=O)c(Cl)c1`, the growth is -27.4% (active).

`c1ccc(-c2ccc(-c3nc4ccccc4[nH]3)cc2)cc1`: the growth was 102%.

Take `COc1ccc(-c2nc(-c3ccccn3)c(-c3ccccn3)n2CC(C)C)cc1OC1CCCC1`: the growth is 12.1%.

Consider `CN(C)c1ccc(N=Cc2ccc(N3CCOCC3)cc2)cc1`, for which the growth was 3.73% (active).
